Measurements as given in PubChem BioAssay (NCATS).
Results filed as inconclusive are left out. Values without a mark were called inactive. Activity calls are given as the source filed them. Calls come from the whole dose curve; as a rule, active = well fitted inhibition curve with a large enough effect; inconclusive = small, poorly fitted or top-dose-only effect; inactive = no such curve, though single readings can be large or run the other way.

target: Protein phosphatase 1D (Homo sapiens) (UniProt O15297); test: RapidFire Mass Spectrometry qHTS Assay for Modulators of WT P53-Induced Phosphatase 1 (WIP1) (AID 1347424); settings: WIP1 dephosphorylation of phosphopeptide, RapidFire MS; series mostly up to 63 µM; activity change, negative = inhibition: at the top concentration;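 note: amount of dephosphorylated VEPPL-S-QETFS peptide product formed by WIP1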;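 for activity change, negative = inhibition: plate controls were DMSO wells for no effect and GSK830371 inhibitor control at 10 µM for full effect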
Sequence (O15297 whole entry, looked up): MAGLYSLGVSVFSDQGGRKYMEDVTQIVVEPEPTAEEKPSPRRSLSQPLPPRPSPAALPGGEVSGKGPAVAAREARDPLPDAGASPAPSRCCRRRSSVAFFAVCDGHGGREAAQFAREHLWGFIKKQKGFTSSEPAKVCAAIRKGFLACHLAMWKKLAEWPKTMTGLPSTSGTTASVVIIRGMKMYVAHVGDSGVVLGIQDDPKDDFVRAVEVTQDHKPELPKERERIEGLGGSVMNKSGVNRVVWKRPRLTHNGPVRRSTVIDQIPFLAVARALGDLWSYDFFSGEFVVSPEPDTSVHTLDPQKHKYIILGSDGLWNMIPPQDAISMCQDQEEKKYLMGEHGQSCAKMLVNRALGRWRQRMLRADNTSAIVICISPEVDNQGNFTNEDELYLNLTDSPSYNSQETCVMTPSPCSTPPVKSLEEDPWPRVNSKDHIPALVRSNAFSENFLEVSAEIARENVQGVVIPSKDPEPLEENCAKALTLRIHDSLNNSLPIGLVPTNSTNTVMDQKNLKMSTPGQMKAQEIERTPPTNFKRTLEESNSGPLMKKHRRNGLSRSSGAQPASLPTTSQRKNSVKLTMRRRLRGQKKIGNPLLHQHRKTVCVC
In short: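 Mass-spectrometric measurement of dephosphorylated peptide after a 5 min room-temperature reaction of 10 nM WIP1 with 2 uM phosphopeptide, following 1 h compound preincubation in 30 mM MgCl2 buffer.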
Potency is the fitted concentration of half-maximal effect.

Compound | activity change, negative = inhibition | Potency
CCCCCCCCCCCC[N+](C)(C)Cc1ccccc1 | 47% | –
COc1c(N2C[C@@H]3CCCN[C@@H]3C2)c(F)cc2c(=O)c(C(=O)O)cn(C3CC3)c12 | 21.3% | –
CCCCC(=O)OCC(=O)[C@H]1[C@H](C)C[C@H]2[C@@H]3C[C@H](F)C4=CC(=O)C=C[C@]4(C)[C@@]3(F)[C@@H](O)C[C@@]21C | 4.44% | –
CC(C)(C)CC(=O)OCC(=O)[C@@]1(O)CC[C@H]2[C@@H]3CCC4=CC(=O)C=C[C@]4(C)[C@H]3[C@@H](O)C[C@@]21C | -4.78% | –
CCCC(=O)OCOC(=O)C1=C(C)NC(C)=C(C(=O)OC)C1c1cccc(Cl)c1Cl (stereo not drawn) | 3.56% | –
O=C1NC2CCCCN2C12CCN(CCCN1c3ccccc3CCc3ccc(Cl)cc31)CC2 (stereo not drawn) | 47.6% | –
O=C1Nc2ccccc2C1(c1ccc(O)cc1)c1ccc(O)cc1 | -18.2% | –
C[C@@H]1CCC[C@H](C)N1CCCC(O)(c1ccccc1)c1ccccn1 (stereo partly drawn) | -4.8% | –
CC(C(O)c1ccccc1)N(C)CCOC(c1ccccc1)c1ccccc1 (stereo not drawn) | 60.2% | –
N#C/C(=C1/SC[C@@H](c2ccc(Cl)cc2Cl)S1)n1ccnc1 | -21.1% | –
CC(C)(c1ccc(O)cc1)c1ccc(O)cc1 | -9.48% [at 128 µM] | –
CCN(CC)CCOc1ccc(/C(=C(\Cl)c2ccccc2)c2ccccc2)cc1 | 38.1% | –
C[C@]12CCC(=O)C=C1CC[C@@H]1[C@@H]2[C@@H](O)C[C@@]2(C)[C@H]1CC[C@]2(O)C(=O)COC(=O)CCC(=O)O | 13.8% | –
CCCCCCCCCCCCCC[N+](C)(C)C | 46.7% | –
Nc1ccc(O)cc1 | -23.8% | –
O=C(OCC(O)CO)c1ccccc1Nc1ccnc2c(C(F)(F)F)cccc12 (stereo not drawn) | 16.1% | –
CC(NCCC(c1ccccc1)c1ccccc1)c1ccccc1 (stereo not drawn) | 35.3% | –

Compound | activity change, negative = inhibition | Potency
NS(=O)(=O)c1cc(C(=O)NN2C[C@H]3[C@H]4CCC(C4)[C@H]3C2)ccc1Cl | -5.78% | –
CCCCC(CC)COC(=O)c1ccccc1C(=O)O (stereo not drawn) | -4.65% [at 128 µM] | –
Cc1cccc(C)c1NC(=O)c1cc(S(N)(=O)=O)c(Cl)cc1O | 12.9% | –
CCCCCCCCCCCCCCCCCCNC(=O)OC1CCN(C(=O)OC[C@H](COC(=O)N(Cc2cccc[n+]2CC)C(=O)c2ccccc2OC)OC)CC1 | 63.5% | –
Cc1nc(C2CCCCC2)c(-c2ccc(S(N)(=O)=O)c(F)c2)o1 | 0.386% | –
O=C(Nc1ccc(Cl)cc1)Nc1ccc(Cl)c(C(F)(F)F)c1 | – | 12.6 µM (active)
COC(=O)C1=C(C)NC(C)=C(C(=O)OCCc2ccc(N3CCN(C(c4ccccc4)c4ccccc4)CC3)cc2)C1c1cccc([N+](=O)[O-])c1 (stereo not drawn) | -2.83% | –
Cc1cc(OCCOCC[N+](C)(C)Cc2ccccc2)ccc1C(C)(C)CC(C)(C)C | 36.7% | –
Cc1nc(N)nc(N)c1-c1ccc(Cl)c(Cl)c1 | 9.79% | –
Nc1ccc2cc3ccc(N)cc3nc2c1 | -8.03% | –
C[C@H]1C[C@@H]2[C@H]([C@@H](O)C[C@@]3(C)[C@H]2CC[C@]3(O)C(=O)CO)[C@@]2(C)C=CC(=O)C=C12 | 6.17% | –
O=C(Nc1ccc(Cl)cc1)Nc1ccc(Cl)c(Cl)c1 | -0.968% | –
O=C1NCCN1CCN1CCC(c2cn(-c3ccc(F)cc3)c3ccc(Cl)cc23)CC1 | 40.9% | –
CCCC(=O)O[C@]1(C(=O)COC(=O)CC)CC[C@H]2[C@@H]3CCC4=CC(=O)CC[C@]4(C)[C@H]3[C@@H](O)C[C@@]21C | -1.13% [at 26.6 µM] | –
Cc1ccc(C(=O)Oc2ccc(C(O)CNC(C)(C)C)cc2OC(=O)c2ccc(C)cc2)cc1 (stereo not drawn) | 47.6% | –
CC(=O)[C@@]1(O)CC[C@H]2[C@@H]3C[C@H](C)C4=CC(=O)CC[C@]4(C)[C@H]3CC[C@@]21C | 23.4% | –
